In assay [1] the target is Cellular tumor antigen p53 (Homo sapiens) (UniProt P04637). Kind of assay: Primary qHTS for small molecule compounds that upregulate eGFP-tagged delta133p53alpha (in N-terminal) cells. (AID 2060322). Also: nearly all actives have a fitted effect of over 75% in size. Also: potency is read from the fitted curve at half-maximal effect.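 As to activation: series mostly up to about 56 µM; 0% = DMSO vehicle and 100% = reference activator.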 The following applies: NCI-H358 eGFP-delta133p53alpha fluorescence, 24 h; activation: active compounds read high. The gist of the method: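 NCI-H358 cells pre-induced 24 h with 10 ng/ml doxycycline to express N-terminal eGFP-delta133p53alpha, then dosed 24 h at 37C without doxycycline; fixed, Hoechst-stained, GFP intensity by laser scanning cytometry, normalized to DMSO (0%) and 57.5 uM 5-azacytidine (100%).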
Cellular tumor antigen p53 (Homo sapiens), sequence (P04637 whole entry, looked up): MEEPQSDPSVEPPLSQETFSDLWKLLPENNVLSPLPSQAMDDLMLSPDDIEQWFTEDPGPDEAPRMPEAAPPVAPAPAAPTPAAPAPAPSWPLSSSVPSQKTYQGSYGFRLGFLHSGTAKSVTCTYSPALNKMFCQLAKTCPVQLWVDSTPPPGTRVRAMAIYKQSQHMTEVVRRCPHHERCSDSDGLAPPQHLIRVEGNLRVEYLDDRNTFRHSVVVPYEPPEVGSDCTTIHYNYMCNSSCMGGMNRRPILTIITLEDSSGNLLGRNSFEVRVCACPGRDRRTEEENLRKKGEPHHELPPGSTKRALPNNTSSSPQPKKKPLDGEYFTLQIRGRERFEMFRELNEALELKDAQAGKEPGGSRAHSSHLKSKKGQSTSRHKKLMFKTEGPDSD

The target in assay [2] is Aldehyde dehydrogenase, mitochondrial (Homo sapiens) (UniProt P05091). The experiment in a line: qHTS for Inhibitors of the Aldehyde Dehydrogenase Family (ALDH2) Primary screen (AID 2061308).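 Also: plate controls were vehicle for no effect and reference inhibitor for full effect; nearly all actives have a fitted effect of over 55% in size.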
Assay [3] has as its target Retinaldehyde dehydrogenase 3 (Homo sapiens) (UniProt P47895). The experiment in a line: qHTS for Inhibitors of the Aldehyde Dehydrogenase Family (ALDH1A3) Primary screen (AID 2061315).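 Also: plate controls were DMSO vehicle for no effect and reference inhibitor for full effect.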

Inconclusive results are not listed. A number with no mark means an inactive call. Calls of active or inactive are those of the source. Calls follow the shape of the dose curve; as a rule, active = well fitted curve in the direction sought with a large enough effect; inconclusive = small, poorly fitted or top-dose-only effect, or another doubt; inactive = no such curve, though single readings can be large; an effect the other way counts as inactive or inconclusive. Peptide text beside a SMILES is read from it. * marks the point of attachment. βNA = c1ccc2cc(N*)ccc2c1; Cbz = O=C(OCc1ccccc1)*

As for `CC(=O)O[C@@H]1[C@H](O[C@@H]2O[C@H](CO)[C@@H](O)[C@H](O)[C@H]2O)[C@@H](O[C@@H]2O[C@@H](C)[C@H](O)[C@@H](O[C@@H]3O[C@H](CO)[C@@H](O)[C@H](O)[C@H]3O)[C@H]2O)[C@H](OC(=O)C23CCC4(C)C(=CCC5C6(C)CC(O)C(O[C@@H]7O[C@H](C(=O)O)[C@@H](O)[C@H](O)[C@H]7O)C(C)(C(=O)O)C6CCC54C)C2CC(C)(C)CC3O)O[C@@H]1C` (stereo partly specified), the activation in assay [1] was 22.9%. For the same compound, the results for the activity change, negative = inhibition in assay [2] and in assay [3] were -6.27% [at 11.2 µM] and -5.68% [at 11.2 µM], respectively.

Take `CCOc1ccc(S(=O)(=O)n2c(C)nc3ccccc32)cc1`: the activation in assay [1] is -4.33%. For the same compound, the Potency result in assay [2] and in assay [3] was “inactive” each time.

On to `C=C(C)C1CCC2(C(=O)O[C@@H]3O[C@H](CO[C@@H]4O[C@H](CO)[C@@H](O)[C@H](O)[C@H]4O)[C@@H](O)[C@H](O[C@@H]4O[C@@H](C)[C@H](O)[C@@H](O)[C@H]4O)[C@H]3O)CCC3(C(=O)O)C(CCC4C5(C)CCC(O)C(C)(C)C5CCC43C)C12` (stereo partly specified), for which the activation in assay [1] was -13.7%. The Potency result in assay [2] and in assay [3] was “inactive” throughout.

Consider `C[C@H](/C=C/[C@@]1(O)[C@H](C)CC(=O)CC1(C)C)O[C@@H]1O[C@H](CO[C@@H]2OC[C@@H](O)[C@H](O)[C@H]2O)[C@@H](O)[C@H](O)[C@H]1O`, for which the activation in assay [1] is -6.11%. For the same compound, the Potency result in assay [2] and in assay [3] was “inactive” each time.

Regarding `Nc1nc(Cl)nc2c1ncn2C1OC(CO)C(O)C1F` (stereo unspecified), in assay [1], the activation is 0%. Besides, the Potency entry in assay [2] and in assay [3] was “inactive” throughout.

With `CC(O)C/C=C/C=C/C(=O)OC1C=C2COC(=O)C2(O)C2(C)CCCC(C)(C)C12` (stereo unspecified), the activation in assay [1] is 5.34%. The Potency entry in assay [2] and in assay [3] was “inactive” each time.

In the case of `COc1c2cc(c(O)c1OC)-c1cc(ccc1O)CCC(O)CCCC2` (stereo unspecified), the activation in assay [1] is 11.5%. Further, the Potency result in assay [2] and in assay [3] was “inactive” in each case.

For `CC(NC(=O)[C@H](Cc1ccccc1)NC(=O)OCc1ccccc1)C(=O)CF` (stereo partly specified), the activation in assay [1] was -5.67%. Further, the Potency result in assay [2] and in assay [3] was “inactive” throughout.

`Cc1ccccc1C(=O)Nc1ccc(C(=O)N2CCC[C@@H](O)c3cc(Cl)ccc32)c(C)c1`: in assay [1], the activation is 0%. The Potency result in assay [2] and in assay [3] was “inactive” in each case.

Take `COc1cc2c(cc1O)CC(O)(CO)C(CO)C2c1ccc(OC2OC(CO)C(O)C(O)C2O)c(OC)c1` (stereo unspecified): the activation in assay [1] is -31.3%. Moreover, the Potency result in assay [2] and in assay [3] was “inactive” throughout.

Take `CCCNc1ccc2ncc(-c3ccc4[nH]ncc4c3)n2n1`: in assay [1], the Potency is 2.39 µM (active). Further, the Potency entry in assay [2] and in assay [3] was “inactive” each time.

On to `CC[C@@H](C)[C@H](N)C(=O)N1Cc2ccccc2C1`, for which the activation in assay [1] is 3.82%. For the same compound, the Potency result in assay [2] and in assay [3] was “inactive” each time.

`COc1cc(O)cc(C)c1C(=O)O[C@H]1[C@@H](OC(C)=O)[C@H](n2ccc(=O)[nH]c2=O)O[C@@H]1CO`: in assay [1], the activation is -32.8%. The Potency result in assay [2] and in assay [3] was “inactive” in each case.

For the compound `CC(C)CC(NC(=O)OCc1ccccc1)C(=O)NC(CC(C)C)C(=O)NC(CCC(=O)O)C(=O)Nc1ccc2ccccc2c1` (stereo not drawn) (Cbz-Leu-Leu-Glu-βNA; configuration not given here), the activation in assay [1] is -5.67%. Moreover, the Potency result in assay [2] and in assay [3] was “inactive” in each case.

Turning to `C=CC(C)(C)c1[nH]c2cc3c(cc2c1CC1NC(=O)C2CCCN2C1=O)C=CC(C)(C)O3` (stereo unspecified), in assay [1], the activation is -13%. The Potency entry in assay [2] and in assay [3] was “inactive” throughout.

Regarding `C[C@@H]1O[C@@H](O[C@H]2[C@H](OC(=O)[C@]34CCC(C)(C)C[C@H]3C3=CCC5[C@@]6(C)CC[C@H](O[C@@H]7O[C@H](CO[C@@H]8OC[C@H](O)[C@H](O)[C@H]8O)[C@@H](O)[C@H](O)[C@H]7O)C(C)(C)C6CC[C@@]5(C)[C@]3(C)C[C@H]4O)OC[C@@H](O)[C@@H]2O)[C@H](O)[C@H](O[C@@H]2OC[C@](O)(CO)[C@H]2O)[C@H]1O[C@@H]1OC[C@H](O)[C@H](O[C@@H]2OC[C@@H](O)[C@H](O)[C@H]2O)[C@H]1O` (stereo partly specified), in assay [1], the activation was 5.36%. Besides, the activity change, negative = inhibition is 7.19% [at 11.2 µM] in assay [2] and 10.7% [at 11.2 µM] in assay [3].

Turning to `C=C1CCC2[C@](C)(CCC[C@@]2(C)C=O)[C@H]1CC/C(C)=C/CO` (stereo partly specified), the activation in assay [1] is 11.5%. Also, the Potency entry in assay [2] and in assay [3] was “inactive” throughout.

With `CCC(=O)O[C@H]1C(C)(C)[C@H]([C@@H](O)C(=O)OC)[C@]2(C)C(=O)[C@@]1(O)[C@H]1O[C@]13C1CC(=O)O[C@@H](c4ccoc4)[C@]1(C)CCC32` (stereo partly specified), the activation in assay [1] is -20.6%. The Potency result in assay [2] and in assay [3] was “inactive” in each case.

Regarding `CCC(C)C1NC(=O)C2C(C)CCN2C(=O)C(CC(O)CO)OC(=O)CCNC(=O)C(C)N(C)C(=O)C(C(C)C)N(C)C1=O` (stereo unspecified), in assay [1], the activation is -6.11%. The Potency entry in assay [2] and in assay [3] was “inactive” throughout.

As to `CCOc1ncc(S(=O)(=O)N2CCN(CC)CC2)cc1-c1nc2c(CC)n(CCOC)nc2c(=O)[nH]1`, the activation in assay [1] is -9.07%. For the same compound, the Potency entry in assay [2] and in assay [3] was “inactive” each time.

For the compound `Nc1nc2c(ncn2[C@@H]2O[C@@H]3COP(=O)(O)O[C@H]3[C@H]2O)c(=O)[nH]1`, in assay [1], the activation is 12.3%. Further, the Potency result in assay [2] and in assay [3] was “inactive” in each case.

Regarding `CC(=O)O[C@H]1[C@@H](O)[C@H](O[C@H]2[C@@H]3C=CO[C@@H](O[C@H]4O[C@@H](CO)[C@H](O)[C@@H](O)[C@@H]4O)[C@@H]3[C@@]3(CO)O[C@@H]23)O[C@@H](C)[C@@H]1OC(=O)/C=C/c1ccccc1`, the activation in assay [1] is -17.9%. Also, the Potency result in assay [2] and in assay [3] was “inactive” each time.

The values above are taken from PubChem BioAssay (NCATS).
